# Where two headings read alike, the source gives them in different places.
# What was measured:
# ABL1 = test system: ABL1; design: species or system human, MV4-11 + K-562 + COLO205 + SK-N-BE2 + OVCAR-8; conditions: read-out: apparent Kd, n = 1
# FYN = test system: FYN; design: species or system human, MV4-11 + K-562 + COLO205 + SK-N-BE2 + OVCAR-8; conditions: read-out: apparent Kd, compound concentrations: 100 nM and 1000 nM (sheet 'Samples'), n = 1
# GAK = test system: GAK; design: species or system human, MV4-11 + K-562 + COLO205 + SK-N-BE2 + OVCAR-8; conditions: read-out: apparent Kd, compound concentrations: 100 nM and 1000 nM (sheet 'Samples'), n = 1
# HCK = test system: HCK; design: species or system human, MV4-11 + K-562 + COLO205 + SK-N-BE2 + OVCAR-8; conditions: read-out: apparent Kd, compound concentrations: 100 nM and 1000 nM (sheet 'Samples'), n = 1
# LCK = test system: LCK; design: species or system human, MV4-11 + K-562 + COLO205 + SK-N-BE2 + OVCAR-8; conditions: read-out: apparent Kd, compound concentrations: 100 nM and 1000 nM (sheet 'Samples'), n = 1
# PTK6 = test system: PTK6; design: species or system human, MV4-11 + K-562 + COLO205 + SK-N-BE2 + OVCAR-8; conditions: read-out: apparent Kd, compound concentrations: 100 nM and 1000 nM (sheet 'Samples'), n = 1
# RIPK2 = test system: RIPK2; design: species or system human, MV4-11 + K-562 + COLO205 + SK-N-BE2 + OVCAR-8; conditions: read-out: apparent Kd, n = 1
# RIPK3 = test system: RIPK3; design: species or system human, MV4-11 + K-562 + COLO205 + SK-N-BE2 + OVCAR-8; conditions: read-out: apparent Kd, compound concentrations: 100 nM and 1000 nM (sheet 'Samples'), n = 1
# YES1 = test system: YES1; design: species or system human, MV4-11 + K-562 + COLO205 + SK-N-BE2 + OVCAR-8; conditions: read-out: apparent Kd, compound concentrations: 100 nM and 1000 nM (sheet 'Samples'), n = 1
# ABL2 = test system: ABL2; design: species or system human, MV4-11 + K-562 + COLO205 + SK-N-BE2 + OVCAR-8; conditions: read-out: apparent Kd, n = 1
# BCR = test system: BCR; design: species or system human, MV4-11 + K-562 + COLO205 + SK-N-BE2 + OVCAR-8; conditions: read-out: apparent Kd, n = 1
# RET = test system: RET; design: species or system human, MV4-11 + K-562 + COLO205 + SK-N-BE2 + OVCAR-8; conditions: read-out: apparent Kd, n = 1
# TNK1 = test system: TNK1; design: species or system human, MV4-11 + K-562 + COLO205 + SK-N-BE2 + OVCAR-8; conditions: read-out: apparent Kd, compound concentrations: 100 nM and 1000 nM (sheet 'Samples'), n = 1
# CLK1 = test system: CLK1; design: species or system human, MV4-11 + K-562 + COLO205 + SK-N-BE2 + OVCAR-8; conditions: read-out: apparent Kd, n = 1
# CLK4 = test system: CLK4; design: species or system human, MV4-11 + K-562 + COLO205 + SK-N-BE2 + OVCAR-8; conditions: read-out: apparent Kd, n = 1
# CSNK2A1;CSNK2A3 = test system: CSNK2A1;CSNK2A3; design: species or system human, MV4-11 + K-562 + COLO205 + SK-N-BE2 + OVCAR-8; conditions: read-out: apparent Kd, n = 1
# CSNK2A2 = test system: CSNK2A2; design: species or system human, MV4-11 + K-562 + COLO205 + SK-N-BE2 + OVCAR-8; conditions: read-out: apparent Kd, n = 1
# Q6ZSR9 = Q6ZSR9 (human, UniProt Q6ZSR9); design: species or system MV4-11 + K-562 + COLO205 + SK-N-BE2 + OVCAR-8; conditions: read-out: apparent Kd; compound concentrations: 100 nM and 1000 nM (sheet 'Samples'), CATDS: 1.0084125464563E-2; n = 1
# [1] = compound concentrations:100 nM and 1000 nM (sheet 'Samples')
# Chain of Q6ZSR9 (Q6ZSR9 whole entry, looked up): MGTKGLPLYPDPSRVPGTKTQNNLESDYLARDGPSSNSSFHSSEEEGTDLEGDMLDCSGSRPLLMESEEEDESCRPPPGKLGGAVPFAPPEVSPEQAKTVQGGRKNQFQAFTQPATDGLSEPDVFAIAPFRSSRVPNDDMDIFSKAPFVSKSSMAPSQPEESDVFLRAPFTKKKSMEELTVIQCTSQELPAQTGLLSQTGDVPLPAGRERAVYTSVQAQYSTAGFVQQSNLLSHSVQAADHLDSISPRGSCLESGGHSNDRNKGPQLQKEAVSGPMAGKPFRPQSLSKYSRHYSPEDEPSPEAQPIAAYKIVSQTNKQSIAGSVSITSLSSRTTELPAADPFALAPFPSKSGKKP
structure (smiles),measurement,setting,value
c1ccc(Oc2ccc(Nc3ccnc4cc(-c5ccc(CN6CCCCC6)o5)ccc34)cc2)nc1 [GW567143X],potency estimated from few doses,"ABL1; compound concentrations: 100 nM and 1000 nM (sheet 'Samples'), CATDS: 4.7219356438219597E-2",0.634 µM
same,potency estimated from few doses,FYN; CATDS: 4.4213624367354799E-2,0.771 µM
same,potency estimated from few doses,GAK; CATDS: 4.2163459383367997E-2,0.895 µM
same,potency estimated from few doses,HCK; CATDS: 0.14005546575241301,0.0688 µM
same,potency estimated from few doses,LCK; CATDS: 5.0953813421882002E-2,0.515 µM
same,potency estimated from few doses,PTK6; CATDS: 0.13556199485993101,0.0724 µM
same,potency estimated from few doses,"RIPK2; compound concentrations: 100 nM and 1000 nM (sheet 'Samples'), CATDS: 0.12946024003761",0.0779 µM
same,potency estimated from few doses,RIPK3; CATDS: 4.1439147975506997E-2,0.948 µM
same,potency estimated from few doses,YES1; CATDS: 5.50755734526098E-2,0.421 µM
COc1cc2nccc(Nc3ccc(Oc4ccccc4)cc3)c2cc1OC.Cl [GI261656A],potency estimated from few doses,"ABL1; compound concentrations: 100 nM and 1000 nM (sheet 'Samples'), CATDS: 4.9234778502166003E-2",0.661 µM
same,potency estimated from few doses,FYN; CATDS: 5.8520288071811297E-2,0.36 µM
same,potency estimated from few doses,HCK; CATDS: 0.224802192402594,0.0233 µM
same,potency estimated from few doses,LCK; CATDS: 9.1462099087555204E-2,0.115 µM
same,potency estimated from few doses,PTK6; CATDS: 8.1912311053812595E-2,0.147 µM
same,potency estimated from few doses,"RIPK2; compound concentrations: 100 nM and 1000 nM (sheet 'Samples'), CATDS: 0.26781417161536297",0.0181 µM
same,potency estimated from few doses,RIPK3; CATDS: 5.1839194955901301E-2,0.542 µM
same,potency estimated from few doses,YES1; CATDS: 0.10993421284825,0.0787 µM
Cn1cc(-c2ccc3c(c2)CCN3C(=O)Cc2cccc(Cl)c2)c2c(N)ncnc21 [GSK2606590A],potency estimated from few doses,"ABL1; compound concentrations: 100 nM and 1000 nM (sheet 'Samples'), CATDS: 0.26932988266552799",1.72 µM
Nc1ncc(-c2cn[nH]c2)c2scc(-c3ccc4c(c3)CCN4C(=O)Cc3ccccc3)c12 [GSK2593067A],potency estimated from few doses,"ABL1; compound concentrations: 100 nM and 1000 nM (sheet 'Samples'), CATDS: 6.1234065339549101E-2",1.56 µM
same,potency estimated from few doses,LCK; CATDS: 7.5344179504310702E-2,0.841 µM
same,potency estimated from few doses,"RIPK2; compound concentrations: 100 nM and 1000 nM (sheet 'Samples'), CATDS: 7.5110526663463406E-2",0.848 µM
Fc1cc(Cl)ccc1Nc1ccnc2cc(-c3ccc(CN4CCOCC4)o3)ccc12 [GW560109X],potency estimated from few doses,"ABL1; compound concentrations: 100 nM and 1000 nM (sheet 'Samples'), CATDS: 5.7871370068112001E-2",1.2 µM
same,potency estimated from few doses,"ABL2; compound concentrations: 100 nM and 1000 nM (sheet 'Samples'), CATDS: 6.6885266429186699E-2",0.81 µM
same,potency estimated from few doses,"BCR; compound concentrations: 100 nM and 1000 nM (sheet 'Samples'), CATDS: 0.27388815671753503",0.0664 µM
same,potency estimated from few doses,GAK; CATDS: 5.9630252923923099E-2,1.1 µM
same,potency estimated from few doses,HCK; CATDS: 5.4118184617509203E-2,1.48 µM
same,potency estimated from few doses,PTK6; CATDS: 6.7887281457167797E-2,0.78 µM
same,potency estimated from few doses,"RET; compound concentrations: 100 nM and 1000 nM (sheet 'Samples'), CATDS: 9.1999760709611106E-2",0.4 µM
same,potency estimated from few doses,"RIPK2; compound concentrations: 100 nM and 1000 nM (sheet 'Samples'), CATDS: 0.235092034784944",0.0826 µM
same,potency estimated from few doses,RIPK3; CATDS: 7.3765709446288102E-2,0.641 µM
CS(=O)(=O)Cc1ccc(Nc2nccc(-c3c(-c4cccc(NC(=O)c5c(F)cccc5F)c4)nn4ccccc34)n2)cc1 [GSK323543A],potency estimated from few doses,"ABL2; compound concentrations: 100 nM and 1000 nM (sheet 'Samples'), CATDS: 7.35852808685315E-2",0.971 µM
same,potency estimated from few doses,HCK; CATDS: 9.4870937315331097E-2,0.576 µM
same,potency estimated from few doses,LCK; CATDS: 7.3424400867348402E-2,0.976 µM
same,potency estimated from few doses,"RET; compound concentrations: 100 nM and 1000 nM (sheet 'Samples'), CATDS: 0.14439255275757601",0.289 µM
same,potency estimated from few doses,RIPK3; CATDS: 7.2905332862385097E-2,0.992 µM
same,potency estimated from few doses,TNK1; CATDS: 0.144635692896082,0.288 µM
same,potency estimated from few doses,YES1; CATDS: 0.11796638249333601,0.395 µM
CNc1nccc(-c2c(-c3ccc(F)cc3)ncn2C2CCN(C)CC2)n1 [SB-222903],potency estimated from few doses,ABL2; [1],0.389 µM
same,potency estimated from few doses,CLK1; [1],0.808 µM
same,potency estimated from few doses,RIPK2; [1],0.433 µM
CNC(=O)c1ccccc1Nc1nc(Nc2cccc(CS(C)(=O)=O)c2)ncc1C.O=CO [GSK1520489A],potency estimated from few doses,"ABL1; compound concentrations: 100 nM and 1000 nM (sheet 'Samples'), CATDS: 1.34944121173274E-2",0.401 µM
same,potency estimated from few doses,"ABL2; compound concentrations: 100 nM and 1000 nM (sheet 'Samples'), CATDS: 1.36244790700583E-2",0.389 µM
same,potency estimated from few doses,"BCR; compound concentrations: 100 nM and 1000 nM (sheet 'Samples'), CATDS: 1.52044449937046E-2",0.28 µM
same,potency estimated from few doses,"CLK1; compound concentrations: 100 nM and 1000 nM (sheet 'Samples'), CATDS: 2.0431825511786902E-2",0.131 µM
same,potency estimated from few doses,"CLK4; compound concentrations: 100 nM and 1000 nM (sheet 'Samples'), CATDS: 1.6424162942173099E-2",0.226 µM
same,potency estimated from few doses,"CSNK2A1;CSNK2A3; compound concentrations: 100 nM and 1000 nM (sheet 'Samples'), CATDS: 1.12264805832196E-2",0.773 µM
same,potency estimated from few doses,"CSNK2A2; compound concentrations: 100 nM and 1000 nM (sheet 'Samples'), CATDS: 1.1107914266042299E-2",0.807 µM
same,potency estimated from few doses,FYN; CATDS: 1.4785651294397E-2,0.304 µM
same,potency estimated from few doses,HCK; CATDS: 2.2518734177974401E-2,0.105 µM
same,potency estimated from few doses,LCK; CATDS: 2.8625863065429399E-2,0.063 µM
same,potency estimated from few doses,PTK6; CATDS: 5.57669232791278E-2,0.0197 µM
same,potency estimated from few doses,Q6ZSR9,1.26 µM
same,potency estimated from few doses,"RET; compound concentrations: 100 nM and 1000 nM (sheet 'Samples'), CATDS: 2.6340417566827701E-2",0.0746 µM
same,potency estimated from few doses,TNK1; CATDS: 3.8833580007227697E-2,0.0356 µM
same,potency estimated from few doses,YES1; CATDS: 2.28565858871594E-2,0.101 µM
COc1cc(/C=N/Nc2ncnc3[nH]ncc23)ccc1O [GW578748X],potency estimated from few doses,ABL1; [1],1.25 µM
same,potency estimated from few doses,BCR; [1],0.678 µM
same,potency estimated from few doses,CLK1; [1],1.37 µM
same,potency estimated from few doses,CLK4; [1],0.401 µM
same,potency estimated from few doses,CSNK2A1;CSNK2A3; [1],0.384 µM
same,potency estimated from few doses,CSNK2A2; [1],0.376 µM
same,potency estimated from few doses,RET; [1],0.494 µM
